Bioassay records deposited in PubChem BioAssay by National Center for Advancing Translational Sciences (NCATS).
Sampled rows, rich in hits. Any-hit rate of the full collection: about 7.5%.
ELG1 genotoxic – genotoxicity induction in ELG1-luciferase HEK293T cells; HEK293T ELG1-luciferase reporter, luminescence, 16 h; Potency, µM (top dose mostly 46 µM), inactives show at the highest dose activity change, positive = activation, actives largely listed as activators; 330,000 compounds, 1.3% hits; further: % of control where 0% means no effect; nearly all actives have a fitted effect of over 60% in size
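DMSO vehicle served as control against compound-treated ELG1-luciferase HEK293T cells; exposure lasted 16 hr at 37 °C and 5% CO2, followed by ONE-Glo luminescence detection after 30 min.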
KinaseGlo FLuc – Kinase-Glo luciferase inhibition (counter-screen); Q27757; Kinase-Glo luciferase, ATP luminescence, 8 min; Potency, µM (series often up to 38.3 µM), for the others: top-dose activity change, negative = inhibition, usual class: inhibitors; 200,000 compounds, 0.28% hits; AID 1379; further: on the % scale 0 is the no-effect control and ±100 the full control effect; nearly all actives have a fitted effect of over 60% in size
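Light output from Kinase-Glo luciferase with luciferin and 10 uM ATP in 50 mM imidazole pH 7.2, KCl, MgCl2, Tween 20, BSA; compound pin-delivered, 8-min ambient incubation, then luminescence read.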
Rab9 promoter act – activates the Rab9 promoter; 320,000 compounds, 2.8% hits; Potency, µM (doses to about 9.22 µM), without a hit: at the top dose activation, negative = inhibition, actives largely listed as activators; AID 485297; Huh7 Rab9 promoter-luciferase reporter, luminescence, 24 h; further: % of control where 0% means no effect; nearly all actives have a fitted effect of over 60% in size
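Luciferase signal after 10 min detection reagent at ambient indicates Rab9 promoter upregulation; stably transfected Huh7 cells were treated 24 h with compound in DMSO at 37 °C, 5% CO2.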
NPC1 prom act – activators of NPC1 promoter; Huh7 NPC1 promoter luciferase reporter, 24 h; Potency, µM (series often up to 9.22 µM), for the others: at the highest dose activation, most hits filed as activators; 320,000 compounds, 2.4% hits; further: % of control where 0% means no effect; nearly all actives have a fitted effect of over 60% in size
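NPC1 promoter–luciferase Huh7 cells; 24 h compound; luminescence.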
SMN2 splice up – SMN2 splice variant enhancement; HEK293 SMN2-luciferase splicing reporter, luminescence, 30-36 h; Potency, µM (titrated, usually from 46.1 µM), inactives show at the highest dose activity change, positive = activation, most hits filed as activators; 210,000 compounds, 2.8% hits; AID 1458; further: % of control where 0% means no effect; nearly all actives have a fitted effect of over 55% in size
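qHTS luciferase splicing reporter: luminescence rises when SMN2 exon 7 is included in transfected HEK293 cells. Compound exposure lasted 30-36 h at 37C, with 4.5 mM final sodium butyrate as control, followed by a ONE-Glo read.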
FLuc counter – counter-screen for miR-21 project: firefly luciferase inhibitors or activators; purified FLuc, Km substrates, luminescence inhibition; Potency, µM (highest dose often 57.5 µM), for inactives: at the top dose activity change, negative = inhibition, hits mostly inhibitors; 360,000 compounds, 6.9% hits; AID 588342;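 further: plate controls were vehicle for no effect and reference inhibitor for full effect; nearly all actives have a fitted effect of over 55% in size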
Target sequence (P08659 whole entry, looked up): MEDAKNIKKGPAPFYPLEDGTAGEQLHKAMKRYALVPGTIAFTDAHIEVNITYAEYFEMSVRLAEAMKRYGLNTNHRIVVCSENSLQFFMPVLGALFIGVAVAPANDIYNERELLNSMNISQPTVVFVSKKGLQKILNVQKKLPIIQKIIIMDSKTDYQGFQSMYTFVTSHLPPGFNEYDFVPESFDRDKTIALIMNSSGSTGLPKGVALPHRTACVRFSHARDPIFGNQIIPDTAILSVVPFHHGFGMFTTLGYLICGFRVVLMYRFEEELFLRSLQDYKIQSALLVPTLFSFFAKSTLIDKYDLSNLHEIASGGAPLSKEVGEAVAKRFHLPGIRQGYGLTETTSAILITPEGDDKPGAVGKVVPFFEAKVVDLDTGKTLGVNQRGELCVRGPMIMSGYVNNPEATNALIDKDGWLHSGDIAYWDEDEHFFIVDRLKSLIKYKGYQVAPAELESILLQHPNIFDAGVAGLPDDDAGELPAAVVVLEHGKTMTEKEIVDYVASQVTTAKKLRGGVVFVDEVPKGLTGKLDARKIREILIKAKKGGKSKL
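Purified P. pyralis luciferase, 10 nM final, with Km-level 10 uM D-luciferin and 10 uM ATP in 50 mM Tris acetate pH 7.5, 10 mM Mg acetate, 0.01% Tween-20, 0.05% BSA; 6-point qHTS titration about 60 µM downward; luminescence read.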
Numbers without * were called inactive; ? = inconclusive; nt = no result shown; [ ] = dose if it differs, or a comment. The call rests on the fitted dose curve; in most records, active means well fitted curve in the direction sought with a large enough effect; inconclusive means small, poorly fitted or top-dose-only effect, or another doubt; inactive means no such curve, though single readings can be large; an effect the other way counts as inactive or inconclusive. Potency means the concentration at half of the fitted maximal effect.

SMILES	ELG1 genotoxic	KinaseGlo FLuc	Rab9 promoter act	NPC1 prom act	SMN2 splice up	FLuc counter
C/C(CC(=O)Nc1ccccn1)=N\NC(=O)c1ccccc1	4%	-2%	-2%	1%	?	4%
CCOC(=O)c1ccc(N2CCOCC2)c(NC(=O)c2c(-c3ccccc3)noc2C)c1	9%	nt	-20%	-23%	nt	6%
O=C(COc1ccc2c(c1)CCC2)Nc1ccccn1	?	nt	3.2µM*	4µM*	nt	0.17µM*
Cc1cc(C)n2nc(C(=O)Nc3cccc(S(=O)(=O)N(C)c4ccccc4)c3)nc2n1	-4%	nt	-4%	-2%	nt	-11%
Cc1cccc(N2CCN(C(=O)Cn3ncc4c3-c3cc(C)ccc3OC4)CC2C)c1 (stereo not given)	nt	nt	nt	nt	-20%	-13%
Cc1ccc2nc3sc(C(=O)Nc4ccc(F)cc4)cc3cc2c1	nt	nt	23%	6%	nt	-16%
O=S(=O)(c1cccc(-c2nc3ccccc3s2)c1)N1CCCC1	-5%	5%	15%	10%	-24%	0%[2.3 µM]
COc1cc(NC(=O)c2ccccc2Cl)ccc1NC(=O)c1ccco1	?	-8%	2.8µM*	2.5µM*	22µM*	11µM*
CN(C)CCCNS(=O)(=O)c1cc(Cl)c(Cl)cc1Cl	0%	nt	1%	-1%	nt	1%
CC(C)Oc1ccc(CNS(=O)(=O)c2ccc3c(c2)C(C)(C)C(=O)N3C)cc1	nt	nt	nt	nt	nt	-2%
Cc1cccc(C(=O)n2c(=S)nc3cc(C)ccn32)c1	0.46µM*	nt	0.25µM*	0.56µM*	nt	0.19µM*
Cc1ccc(OCc2cc(C(=O)N3CCC(Oc4cccnc4)CC3)no2)cc1C	-4%	nt	0%	-4%	nt	-19%
COc1cccc(C(=O)Nc2cccc(-c3ccc(N4CCOCC4)nn3)c2)c1	3%	nt	?	?	nt	2.1µM*
COc1ccc(-c2nc3ccccc3n2Cc2ccccc2)cc1	2%	7%	5%	-1%	-30%	?
CN1C(=O)C2(SCC(=O)N2c2ccc(F)cc2)c2ccccc21 (stereo not given)	nt	nt	nt	nt	nt	5%
COc1ccc(C(=O)O/N=C(\N)Cc2cccs2)cc1OC	13%	nt	5%	1%	nt	5%
CN(C)c1ccc(/C=N/N2C(=O)c3ccccc3C2=O)cc1	7%	nt	10%	0%	nt	0.43µM*
O=C(NCc1ccccc1)Nc1cccn(Cc2ccccc2)c1=O	-2%	-2%	-7%	1%	-18%	11µM*
CCC1CCCCN1CC(=O)N1CCCc2c1c(=O)oc1ccc(OCc3ccccc3)cc21 (stereo not given)	nt	nt	nt	nt	-36%	0%
Cc1ccc(Cl)cc1NC(=O)CN1C(=O)C(C)(C)c2cc(S(=O)(=O)N3CCCCC3)ccc21	nt	nt	nt	nt	nt	-4%
Cc1ccc(S(=O)(=O)Nc2cccc(-c3ccc4nnc(C)n4n3)c2)s1	21µM*	-1%	1%	-12%	13µM*	2%
COc1ccc(NC(=O)c2cccn(CC=C(C)C)c2=O)cc1	6%	2%	1.6µM*	?	2%	17µM*
CCOc1ccc(/C=C/c2nc(C#N)c(NCCCOC)o2)cc1	0%	nt	-4%	-27%	nt	?
COC(=O)c1sc(-c2ccc(C(C)(C)C)cc2)cc1NC(=O)CSCC(=O)O	9%	nt	-2%	4%	nt	3.4µM*
N#CC1=C(Nc2ccc(Br)cc2)CCC1	?	-7%	7%	0%	nt	-22%
SMILES	ELG1 genotoxic	KinaseGlo FLuc	Rab9 promoter act	NPC1 prom act	SMN2 splice up	FLuc counter
O=C(COc1ccccc1F)NNC(=O)c1ccc2c(=O)n3c(nc2c1)CCC3	7%	nt	4%	-2%	nt	-3%
CCOC(=O)CCc1c(C)nc2cc(-c3ccc(Cl)cc3)[nH]n2c1=O	-1%	-1%	19%	11%	28%	-6%
COc1ccc(/C=N/NC(N)=S)cc1OC(=O)c1cccc2ccccc12	-5%	-4%	5%	1%	-47%	6µM*
Nc1c(C(=O)NC2CCCC2)c2nc3ccccc3nc2n1/N=C/c1ccco1	1%	2%	-5%	-2%	-18%	5%
O=C(/C=C/c1cccc(Cl)c1)NCc1cccs1	2%	-1%	8%	10%	-2%	?
CCc1ccccc1NC(=O)Cn1nc2c3cc(F)ccc3n(Cc3cccc(C)c3)cc-2c1=O	nt	nt	nt	nt	nt	-2%
COc1cc(OC)cc(C(=O)OCC(=O)c2cc(C)n(CC3CCCO3)c2C)c1 (stereo not given)	8%	nt	18%	14%	nt	6.7µM*
Cc1ccc(-c2nnc(-c3ccc4ccccc4c3)o2)cc1	nt	-6%[7.66 µM]	nt	nt	?	nt
O=C1CC2C(CC(OC(=O)c3ccc(-c4ccccc4)cc3)C2CO)O1 (stereo not given)	?	-5%	?	16%	?	12µM*
Cc1ccc(-n2nc(C)c3c2OC(N)=C(C#N)C3c2ccco2)cc1 (stereo not given)	8%	-11%	17%	2%	15%	1.7µM*
CCOc1ccc(/C=C\C(C)=N\O)cc1	10µM*	-28%	2.2µM*	2µM*	16µM*	8.5µM*
CNC(=S)N/N=C/c1c(C)nn(-c2ccc(F)cc2)c1Cl	15%	-1%	-4%	-3%	11%	-3%
O=C(NCc1ccccc1)c1cc2ccccc2oc1=O	?	nt	-2%	19%	nt	15µM*
COC(=O)/C=C/c1ccc(OC(=O)OC)c(OC(=O)OC)c1	10%	1%	-12%	-10%	14µM*	-20%
CN(C)c1cc(N/N=C\c2ccccc2)nc(N(C)C)n1	-8%	-2%	-10%	10%	nt	?
O=C1CCCCc2sc(Br)c([N+](=O)[O-])c2N1	-25%	nt	-52%	-23%	nt	4%
Nc1c(C(=O)NCc2ccc3c(c2)OCO3)nnn1-c1ccc(OC(F)(F)F)cc1	1%	-1%	11%	7%	-44%	-3%
COc1ccc(CNc2ncnc3c2c(-c2ccccc2)cn3-c2ccccc2)cc1	nt	nt	nt	nt	nt	0%
Cc1cccc(NC(=O)c2cnn(-c3ccccc3)c2C)c1C	?	nt	4µM*	2.8µM*	nt	?
CCc1ccc(C(C(=O)NCc2ccc(F)cc2)N(C(=O)c2csnn2)C2CC2)cc1 (stereo not given)	-11%	nt	-1%	-3%	nt	0%
Cc1ccc(OCc2ccc(C(=O)NN)o2)c([N+](=O)[O-])c1	3%	nt	-3%	9%	nt	?
CC(C)(C)c1cc(NCCCn2ccnc2)n2ncc(-c3ccccc3)c2n1	?	nt	2.2µM*	2µM*	nt	5.4µM*
CCC(=O)Nc1cccc(NC(=O)c2ccc3c(c2)OCO3)c1	7%	-6%	29%	17%	?	15µM*
Cc1ccc(S(=O)(=O)c2nnn(-c3cccc(F)c3)c2N)cc1	-8%	-1%	4%	-3%	-27%	-4%
CC(C)(C)c1ccc(OC(=O)Nc2ccc(O)c(C(=O)O)c2)cc1	6%	-3%[7.66 µM]	3%	-1%	-13%[9.22 µM]	1.2µM*
Nc1c(C(=O)Nc2ccc3c(c2)OCCO3)nnn1Cc1ccc(F)cc1	?	nt	2.2µM*	2.5µM*	nt	?
CCOc1ccc(/C=C2\SC(=S)N(CCC(=O)O)C2=O)cc1	0%	nt	-31%	-11%	nt	1.7µM*
